Inhibition data for 26 compounds are collected here from ChEMBL document CHEMBL4513136, “CO-ADD screening of CSIC (Spain) compounds”.

The test system of test [1] is Klebsiella pneumoniae. The note with it: Concentration 32 ug.mL-1; ASSAY_TEST Inhibition of Bacterial Growth; detection method Absorption (OD600); MEDIA CAMHB; plate type 384well; NBS; CORNING #3640; time 18 hr.
Test [2] concerns Candida albicans. The note with it: 32 ug/mL.
Test [3] has as its system Cryptococcus neoformans. The note with it: Concentration 32 ug.mL-1; ASSAY_TEST Inhibition of Fungal Growth; detection method Resazurin; Absorption (OD600-OD570); plate type 384well; NBS; CORNING #3640.

Potency and affinity values are given separately.

In the case of `Oc1ccc(-n2cc(-c3cc(O)ccc3O)nn2)cc1`, the Inhibition (as a rule, the drop in the measured response relative to a control, in per cent) in test [1] was 10.3%; in test [2], 1.72%; in test [3], -19.32%.
In the same order, the values of `COc1ccc(CN2C(=O)C(C)C2(Cc2cn(C(=O)OC(C)(C)C)c3ccccc23)C(=O)OC(C)(C)C)cc1` (stereo not drawn) are 15.95%, 7.68% and -81.49%.
`COC(=O)c1c(C(Cc2ccccc2)NC(=O)OCc2ccccc2)[nH]c2ccccc12` (stereo not drawn): the Inhibition in test [1] is 2.35%; in test [2], 0.58%; in test [3], -63.52%.
The matching figures for `O=C(/C=C/c1c[nH]c2ccc(O)cc12)c1cc(O)ccc1O`: 6.02%, 4.1% and -105.31%.
On to `COc1ccc(NC(=O)Cc2cc(OC)ccc2OC)cc1`, for which the Inhibition is 9.76% in test [1], 1.24% in test [2] and -67.4% in test [3].
`CC1C(=O)N(Cc2ccc(OCCN3CCOCC3)cc2)C1(Cc1ccccc1)C(=O)O` (stereo not drawn): the Inhibition in test [1] is 2.32%; in test [2], 1.79%; in test [3] it was -59.46%.
`O=C(/C=C/c1ccccc1O)c1cc(O)c(O)cc1O`: the Inhibition was 21.23% in test [1], 6.47% in test [2] and -81.74% in test [3].
Consider `O=C(Cc1cc(O)ccc1O)Nc1ccc(O)cc1O`, for which the Inhibition in test [1] is 6.35%; in test [2], 4.45%; in test [3] it was -73.31%.
The matching figures for `COc1ccc(OC)c(CC(=O)Nc2cc(OC)ccc2OC)c1`: 5.13%, 6.79% and -78.53%.
Turning to `COc1ccc(OC)c(C(=O)/C=C/c2c[nH]c3ccc(OC)cc23)c1`, the Inhibition in test [1] is 2.62%; in test [2] it was 3.54%; in test [3], -74.27%.
The matching figures for `COc1ccccc1/C=C/C(=O)c1cc(OC)c(OC)cc1OC`: 12.89%, 3.46% and -68.54%.
The matching figures for `COc1ccc(OC)c(NC(=O)Nc2ccc(OC)cc2OC)c1`: 6.68%, -0.5% and -79.12%.
Regarding `Oc1ccc(O)c(-c2cn(-c3ccc(O)c(O)c3)nn2)c1`, the Inhibition in test [1] was -0.99%; in test [2], 3.17%; in test [3], -118.29%.
The matching figures for `COc1ccc(OC)c(-c2cn(-c3ccc(OC)c(OC)c3)nn2)c1`: -16.63%, 10.9% and -110.55%.
The matching figures for `O=C(Cc1cc(O)ccc1O)Nc1cc(O)ccc1O`: 9.18%, 0.34% and -2.68%.
In the same order, the values of `COC(=O)C1(Cc2ccc(OCc3c(Cl)cccc3Cl)cc2)C(C)C(=O)N1Cc1ccc(OC)cc1` (stereo not drawn) are 5.7%, 7.8% and -62.93%.
For the compound `COc1ccc(OC)c(C(=O)CCc2ccccc2O)c1`, the figures for the Inhibition in test [1], in test [2] and in test [3] were 4.74%, 4.16% and -73.15%, respectively.
The matching figures for `O=C(Cc1cc(O)ccc1O)Nc1ccc(O)cc1`: 12.9%, 2.83% and -32.05%.
The matching figures for `COc1ccc(C(=O)/C=C/c2ccc(OC)cc2OC)cc1`: -4.58%, 9.33% and -93.49%.
Take `COc1ccc(OC)c(C(=O)/C=C/c2ccccc2O)c1`: the values for the Inhibition in test [1], in test [2] and in test [3] were -4.68%, 16.8% and -71.16%, respectively.
Regarding `O=C(OCc1ccccc1)N1C(=O)C(c2ccccc2NC(=O)C(F)(F)F)=C(O)C1Cc1ccccc1` (stereo not drawn), the Inhibition in test [1] is 7.86%; in test [2] it was 0.9%; in test [3] it was -95.18%.
For the compound `O=C(CCc1ccc(O)cc1O)c1cc(O)ccc1O`, the figures for the Inhibition in test [1], in test [2] and in test [3] were 10.96%, 3.81% and -52.63%, respectively.
On to `O=C(Nc1ccc(O)cc1O)Nc1cc(O)ccc1O`, for which the Inhibition in test [1] is 9.23%; in test [2] it was -2.25%; in test [3], 15.83%.
As for `COc1ccc(OC)c(C(=O)CCc2ccc(O)cc2)c1`, the Inhibition in test [1] was 3.34%; in test [2], 1.55%; in test [3], -66.83%.
`COc1ccc(OC)c(C(=O)/C=C/c2ccc(O)cc2)c1`: the values for the Inhibition in test [1], in test [2] and in test [3] were -6.02%, 2.83% and -65.46%, respectively.
For the compound `COc1ccc(OC)c(CC(=O)Nc2ccc(OC)cc2OC)c1`, the Inhibition was 9.85% in test [1], 16.6% in test [2] and -87.08% in test [3].
